About 83,000 compounds went through this panel and 20% of them were active in at least one assay; those are over-represented in the sample as a whole.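 Negative percent growth values reflect cell death: -40 means 40% of the cells present at the start died, and -100 means all died.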 Activity calls are given as the source filed them.

This test deals with HOP-62 NSCLC. The experiment in a line: NCI-60 one-dose screen, 48 h (100 = growth as untreated, 0 = no growth, -100 = all killed). The conditions noted are these: 10 µM unless noted. How it is done: Growth inhibition of the HOP-62 human Non-Small Cell Lung tumor cell line is measured as a screen for anti-cancer activity. Cells are grown in 96 well plates and exposed to the test compound for 48 hours. Compounds are tested at a single concentration, which is 10^-5 M for most compounds. The reported endpoint is percent growth (GI% or GIPRCNT), where numbers from 0 - 100% represent growth inhibition, and numbers from -100% - 0 represent cell death. For example, a value of 40 represents 60% growth inhibition. A value of 0 means no net growth occurred over the course of the experiment. A value of -40 indicates 40% of cells at the beginning of the experiment died by the end of the experiment. A value of -100 means all cells are dead at the end of the experiment.
NCI-60 Human Tumor Cell Lines Screen was performed using the standard one-dose NCI protocol, which is described in more detail at https://dtp.cancer.gov/discovery_development/nci-60/default.htm.
Compounds with GIPRCNT values below 10 were considered active. Activity score was based on GIPRCNT using the following formula: […]
Score is 0 for GIPRCNT values of 100 or above, 50 for GIPRCNT values of 0, and 100 for GIPRCNT values of -100.
Consider `C/C=C/C/C=C/[C@H](C)C[C@H](O)[C@@H]1C[C@@H]2O[C@H]2/C=C/[C@@H]2OC(C)(C)O[C@H]2/C=C/C[C@H](C)CC(=O)O1`, for which the growth was 41.6% (inactive).

For the compound `C=CCNC(=S)NNc1ccc([N+](=O)[O-])cn1`, the growth is 105% (inactive).

As to `Cc1ccc(C(=O)Nc2ccc(CN3CCN(C)CC3)c(C(F)(F)F)c2)cc1C#Cc1cnc(N)c2ccc(C#N)cc12`, the growth was 42.7% (inactive).

Consider `CCCCCCCCCCCCCCCCNC(=S)N/N=C/c1ccc(OC)cc1`, for which the growth is 117% (inactive).

Regarding `COC(=O)C1CC(=O)N(C(=O)Nc2ccc(Cl)cc2Cl)C1` (stereo not given), the growth is 85.5% (inactive).

Take `Nc1nc2cc(O)ccc2n2cc3c(F)cccc3c12`: the growth was 24.9% (inactive).

For the compound `CCCCCC(=C/c1ccccc1)/C=N/N=C(N)N`, the growth is -4.74% (active).

`CC(C)CCCCCOC(=O)c1ccccc1SSc1ccccc1C(=O)OCCCCCC(C)C`: the growth was 99.8% (inactive).

Turning to `C=CN(C)S(C)(=O)=O`, the growth was 22.6% (inactive).

Turning to `CN(C)CCOC(=O)C(C)(C)C`, the growth was 112% (inactive).

Regarding `Cn1c2ccccc2c2ccccc21`, the growth is 90.8% (inactive).

On to `CCCCCCC(=O)C(C)C`, for which the growth is 93.8% (inactive).

Consider `CCCCCCCCCC(C)NC(=O)CCl` (stereo not given), for which the growth is 102% (inactive).

As to `OC(c1ccccc1)(c1ccccc1)C(F)(F)F`, the growth was 102% (inactive).

For the compound `CCCCCCCCCCCCOC(=O)/C=C\C(=O)NC(N)=O`, the growth is 101% (inactive).

For the compound `O=C1C(Br)=CC2C1C1C3CCC3C2(Br)C12OCCO2` (stereo not given), the growth is 47.2% (inactive).

For `O=c1c2c(c3ccccc3n1-c1ccccc1)NC(=S)NC2c1ccccc1` (stereo not given), the growth was 90.5% (inactive).

Regarding `O=C(N/N=C/c1coc2ccccc2c1=O)c1cc2oc(-c3ccccc3)cc2[nH]1`, the growth is 95.9% (inactive).

Turning to `O=C1CSC(c2ccccc2Cl)N1c1nnc(-c2ccncc2)o1` (stereo not given), the growth was 90.2% (inactive).

Regarding `CC(C)(C)c1cc(C[P+](c2ccc(Cl)cc2)(c2ccc(Cl)cc2)c2ccc(Cl)cc2)cc(C(C)(C)C)c1O`, the growth was 98.9% (inactive).

In the case of `CC(CCN1CCN(CCC(C)CC(C)(C)C)C1CC(C)CC(C)(C)C)CC(C)(C)C` (stereo not given), the growth is 93.5% (inactive).

For the compound `COc1cc(/C=C/C(=O)/C=C(/C=C/c2ccc(OC(C)=O)c(OC)c2)OB(F)F)ccc1OC(C)=O`, the growth was 103% (inactive).

As to `CC(C)CSc1nc(-c2ccc(F)cc2)c(C#N)c(N2CCCCC2)n1`, the growth was 110% (inactive).

Turning to `CCCCCCNC(=O)Oc1ccc(/C(=C(/C)Cc2ccc(OC)cc2)c2ccc(OCCN3CCCCC3)cc2)cc1`, the growth was 91.2% (inactive).

Turning to `O=C(CN1CCN(c2cccc(Cl)c2)CC1)N1CCN(c2nnc(-c3ccc(Cl)cc3)c(-c3ccc(Cl)cc3)n2)CC1`, the growth was 116% (inactive).

Turning to `CC(Br)c1nc2ccccc2cc1C(N)=O` (stereo not given), the growth is 101% (inactive).

Take `CCCCCCC(C(=O)OCC)(C(=O)OCC)C1CCCCCC1`: the growth is 91.9% (inactive).

With `O=C(c1ccccc1)c1ccccc1-c1ccccc1`, the growth is 32.5% (inactive).

As to `O=C(/C(Br)=C/c1ccccc1)c1ccccc1`, the growth was 80.3% (inactive).

For `CC1(C)NC(=S)NC1=O`, the growth was 104% (inactive).

`NCCCOc1cc2ccccc2cc1C(=O)Nc1ccc(Cl)cc1OC(=O)c1cc2ccccc2cc1OCCCN`: the growth is -92.3% (active).

Consider `O=C(Nc1ccc(-n2cc(-c3ccncc3)c(-c3ccc(Cl)c(O)c3)n2)cc1)Nc1ccc(Cl)c(C(F)(F)F)c1`, for which the growth is -7.48% (active).

For `CC(C)(C)c1ccc(OCCOC(=O)CBr)cc1`, the growth was 99.1% (inactive).

Turning to `CC1CCCCC[N+]12CCCC2` (stereo not given), the growth is 103% (inactive).

On to `CCOc1ccc(Br)cc1/C=C(\C#N)c1ccc([N+](=O)[O-])cc1`, for which the growth was 22.1% (inactive).

As to `C=CCC(CCC(CC=C)C(=O)OCC)C(=O)OCC` (stereo not given), the growth was 103% (inactive).

For `COC(=O)C(Cc1cnc[nH]1)N1CC(=O)N2[C@@H](c3ccccc3)SC[C@H]2C1=O` (stereo not given in full), the growth is 114% (inactive).

As to `CCOc1ccc(N(C)c2ccc(/C=C/C3=[N+](C)c4ccccc4C3(C)C)cc2)cc1`, the growth was 12.3% (inactive).

As for `CCCCCCCCCc1cc[n+](CC(=O)c2ccc([N+](=O)[O-])cc2)cc1`, the growth was 27.2% (inactive).

Consider `CCC(C)(CC)c1ccc(O)c(C)c1`, for which the growth was 101% (inactive).

The values are drawn from PubChem BioAssay (NCI).
